The entries come from a sample that favours the strongest signals as a whole.
Legend:
Assay in all cases: glycan array binding signal (z-score within array); higher = stronger binding
Settings in all cases: glycan notation: IUPAC condensed, linker removed
[1] = molecular target: Fuc(a1-2)Gal(b1-3)GalNAc(b1-3)Gal(a1-4)Gal(b1-4)Glc
Method in brief: (§1)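 Glycan array data were curated from 3228 arrays in the Consortium for Functional Glycomics database and kept only where the protein sequence was available. Glycan names were converted to IUPAC-condensed notation, and columns mapping to the same glycan were averaged. The binding signal is a within-array Z-score, averaged across arrays of the same protein sequence at different concentrations or buffers and across linkers. Negative Z-scores can be read as non-binding.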

[2] = molecular target: Fuc(a1-2)Gal(b1-3)GlcNAc(b1-3)[Fuc(a1-3)[Gal(b1-4)]GlcNAc(b1-6)]Gal(b1-4)Glc
Method in brief: as §1

[3] = molecular target: Fuc(a1-2)Gal(b1-3)[Fuc(a1-4)]GlcNAc(b1-2)Man(a1-3)[Fuc(a1-2)Gal(b1-3)[Fuc(a1-4)]GlcNAc(b1-2)Man(a1-6)]Man(b1-4)GlcNAc(b1-4)GlcNAc
Method in brief: as §1

[4] = molecular target: Fuc(a1-2)Gal(b1-3)[Fuc(a1-4)]GlcNAc(b1-3)[Fuc(a1-3)[Gal(b1-4)]GlcNAc(b1-6)]Gal(b1-4)Glc
Method in brief: as §1

[5] = molecular target: Fuc(a1-2)Gal(b1-4)[Fuc(a1-3)]GlcNAc(b1-2)[Fuc(a1-2)Gal(b1-4)[Fuc(a1-3)]GlcNAc(b1-4)]Man(a1-3)[Fuc(a1-2)Gal(b1-4)[Fuc(a1-3)]GlcNAc(b1-2)Man(a1-6)]Man(b1-4)GlcNAc(b1-4)GlcNAc
Method in brief: as §1

[6] = molecular target: Fuc(a1-2)[GalNAc(a1-3)]Gal(b1-3)GlcNAc(b1-2)Man(a1-3)[Fuc(a1-2)[GalNAc(a1-3)]Gal(b1-3)GlcNAc(b1-2)Man(a1-6)]Man(b1-4)GlcNAc(b1-4)[Fuc(a1-6)]GlcNAc
Method in brief: as §1

[7] = molecular target: Fuc(a1-2)[GalNAc(a1-3)]Gal(b1-3)GlcNAc(b1-3)GalNAc
Method in brief: as §1

[8] = molecular target: Fuc(a1-2)[GalNAc(a1-3)]Gal(b1-4)GlcNAc(b1-3)Gal(b1-4)GlcNAc(b1-3)Gal(b1-4)GlcNAc
Method in brief: as §1

[9] = molecular target: Gal(a1-3)Gal(b1-4)GlcNAc(b1-3)GalNAc
Method in brief: as §1

[10] = molecular target: Gal(a1-3)Gal(b1-4)[Fuc(a1-3)]GlcNAc(b1-2)Man(a1-3)[Gal(a1-3)Gal(b1-4)[Fuc(a1-3)]GlcNAc(b1-2)Man(a1-6)]Man(b1-4)GlcNAc(b1-4)GlcNAc
Method in brief: as §1

[11] = molecular target: Gal(a1-4)Gal(b1-4)GlcNAc(b1-3)Gal(b1-4)Glc
Method in brief: as §1

Gal(b1-2)Gal = molecular target: Gal(b1-2)Gal
Method in brief: as §1

Gal(b1-3)Gal(b1-4)GlcNAc = molecular target: Gal(b1-3)Gal(b1-4)GlcNAc
Method in brief: as §1

[12] = molecular target: Gal(b1-3)GlcNAc(b1-3)Gal(b1-4)Glc
Method in brief: as §1

[13] = molecular target: Gal(b1-3)GlcNAc(b1-3)Gal(b1-4)GlcNAc
Method in brief: as §1

[14] = molecular target: Gal(b1-3)[Fuc(a1-4)]GlcNAc(b1-2)Man(a1-3)[Gal(b1-3)[Fuc(a1-4)]GlcNAc(b1-2)Man(a1-6)]Man(b1-4)GlcNAc(b1-4)GlcNAc
Method in brief: as §1

[15] = molecular target: Gal(b1-3)[Neu5Ac(a2-6)]GalNAc
Method in brief: as §1

Gal(b1-4)GlcNAc = molecular target: Gal(b1-4)GlcNAc
Method in brief: as §1

[16] = molecular target: Gal(b1-4)GlcNAc(b1-2)Man(a1-3)[Gal(b1-4)GlcNAc(b1-2)Man(a1-6)]Man(b1-4)GlcNAc(b1-4)GlcNAc
Method in brief: as §1

[17] = molecular target: Gal(b1-4)GlcNAc(b1-3)Gal(b1-4)Glc
Method in brief: as §1

[18] = molecular target: Gal(b1-4)GlcNAc(b1-3)[GlcNAc(b1-6)]Gal(b1-4)GlcNAc
Method in brief: as §1

[19] = molecular target: Gal(b1-4)GlcNAc(b1-6)Gal(b1-4)GlcNAc(b1-6)GalNAc
Method in brief: as §1

Gal3S(b1-3)GalNAc = molecular target: Gal3S(b1-3)GalNAc
Method in brief: as §1

[20] = molecular target: GalNAc(b1-3)Gal(a1-4)Gal(b1-4)GlcNAc(b1-3)Gal(b1-4)Glc
Method in brief: as §1

GalNAc(b1-3)GalNAc = molecular target: GalNAc(b1-3)GalNAc
Method in brief: as §1

Glc(a1-4)Glc = molecular target: Glc(a1-4)Glc
Method in brief: as §1

[21] = molecular target: GlcNAc(a1-4)Gal(b1-3)GlcNAc
Method in brief: as §1

[22] = molecular target: GlcNAc(a1-4)Gal(b1-4)GlcNAc(b1-3)Gal(b1-4)GlcNAc
Method in brief: as §1

[23] = molecular target: GlcNAc(a1-6)Gal(b1-4)GlcNAc
Method in brief: as §1

[24] = molecular target: GlcNAc(b1-2)Man(a1-3)[GlcNAc(b1-2)Man(a1-6)]Man(b1-4)GlcNAc(b1-4)[Fuc(a1-6)]GlcNAc
Method in brief: as §1

B1: F17aG (Escherichia coli), Q99003 (protein)
chain: MTNFYKVFLAVFILVCCNISQAAVSFIGSTENDVGPSLGSYSRTHAMDNLPFVYDTRNKIGYQNANVWHISKGFCVGLDGKVDLPVVGSLDGQSIYGLTEEVGLLIWMGDTKYSRGTAMSGNSWENVFSGWCVGANTASTQGLSVRVTPVILKRNSSARYSVQKTSIGSIRMRPYNGSSAGSVQTTVNFSLNPFTLNDTVTSCRLLTPSAVNVSLAAISAGQLPSSGDEVVAGTTSLKLQCDAGVTVWATLTDATTPSNRSDILTLTGASTATGVGLRIYKNTDSTPLKFGPDSPVKGNENQWQLSTGTETSPSVRLYVKYVNTGEGINPGTVNGISTFTFSYQ
Question: B1 was tested. Which “glycan array binding signal (z-score)” value [1] did it give?
Answer: -0.23

Question: What about the “glycan array binding signal (z-score)” value [2] of the same binder?
Answer: -0.148

Question: And the “glycan array binding signal (z-score)” value [3]?
Answer: -0.169

Question: And the “glycan array binding signal (z-score)” value [4]?
Answer: -0.139

Question: And the “glycan array binding signal (z-score)” value [5]?
Answer: -0.163

Question: And the “glycan array binding signal (z-score)” value [6]?
Answer: -0.143

Question: And the “glycan array binding signal (z-score)” value [7]?
Answer: -0.113

Question: What about the “glycan array binding signal (z-score)” value [8] of the same binder?
Answer: 0.023

Question: And the “glycan array binding signal (z-score)” value [9]?
Answer: -0.168

Question: What about the “glycan array binding signal (z-score)” value [10] of the same binder?
Answer: -0.157

Question: And the “glycan array binding signal (z-score)” value [11]?
Answer: -0.154

Question: And the “glycan array binding signal (z-score)” value (Gal(b1-2)Gal)?
Answer: -0.25

Question: And the “glycan array binding signal (z-score)” value (Gal(b1-3)Gal(b1-4)GlcNAc)?
Answer: -0.151

Question: What about the “glycan array binding signal (z-score)” value [12] of the same binder?
Answer: -0.252

Question: What about the “glycan array binding signal (z-score)” value [13] of the same binder?
Answer: -0.236

Question: And the “glycan array binding signal (z-score)” value [14]?
Answer: -0.119

Question: And the “glycan array binding signal (z-score)” value [15]?
Answer: -0.205

Question: And the “glycan array binding signal (z-score)” value (Gal(b1-4)GlcNAc)?
Answer: -0.14

Question: What about the “glycan array binding signal (z-score)” value [16] of the same binder?
Answer: -0.254

Question: What about the “glycan array binding signal (z-score)” value [17] of the same binder?
Answer: -0.147

Question: What about the “glycan array binding signal (z-score)” value [18] of the same binder?
Answer: 1.53

Question: What about the “glycan array binding signal (z-score)” value [19] of the same binder?
Answer: -0.312

Question: What about the “glycan array binding signal (z-score)” value (Gal3S(b1-3)GalNAc) of the same binder?
Answer: -0.244

Question: And the “glycan array binding signal (z-score)” value [20]?
Answer: -0.179

Question: And the “glycan array binding signal (z-score)” value (GalNAc(b1-3)GalNAc)?
Answer: 1.69

Question: And the “glycan array binding signal (z-score)” value (Glc(a1-4)Glc)?
Answer: -0.243

Question: What about the “glycan array binding signal (z-score)” value [21] of the same binder?
Answer: -0.089

Question: And the “glycan array binding signal (z-score)” value [22]?
Answer: -0.182

Question: And the “glycan array binding signal (z-score)” value [23]?
Answer: -0.243

Question: What about the “glycan array binding signal (z-score)” value [24] of the same binder?
Answer: -0.17

Source: the supplement of paper PMC8728848
